Source: PubChem
G9a inh: blocks human histone lysine methyltransferase G9a; G9a H3K9 monomethylation, AlphaScreen, 2 h; Q96KQ7; 350,000 tested, 8.8% active; AID 504332; Potency, µM (titrated, usually from 102 µM), hits mostly inhibitors; note: nearly all actives have a fitted effect of over 75% in size
Target sequence (Q96KQ7 913-1193 limits assumed): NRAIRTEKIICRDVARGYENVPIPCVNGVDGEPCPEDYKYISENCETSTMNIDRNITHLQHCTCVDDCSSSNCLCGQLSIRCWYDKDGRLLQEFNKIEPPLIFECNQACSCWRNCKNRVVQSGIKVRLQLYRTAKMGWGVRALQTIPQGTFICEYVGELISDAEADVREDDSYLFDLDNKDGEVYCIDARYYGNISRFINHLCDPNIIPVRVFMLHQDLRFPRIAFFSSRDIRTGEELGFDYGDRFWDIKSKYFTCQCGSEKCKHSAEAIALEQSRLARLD
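Signal arises when biotinylated H3K9 peptide, once monomethylated, bridges streptavidin donor and antibody-captured acceptor beads. Enzyme at 20 nM was preincubated 15 min with test compounds; peptide 500 nM and SAM 20 uM then reacted for 2 h.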
CtBP-E1A blk: CtBP/E1A binding inhibition | AlphaScreen GST-E1A/His-CtBP binding, 1536-well; active compounds read low | activity change, % (concentration not given with the values) | AID 651724 | 340,000 tested, 0.49% active; in the data active = activity change below about -65%; inconclusive = mostly about -30% to -63%
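Protein mix (5X: 125 nM each GST-E1A, His-CtBP) was incubated with pinned compound 2 h at 37 deg C in dark, in 50 mM Tris pH 8.0 buffer with 300 mM NaCl. Glutathione donor and nickel acceptor beads followed; AlphaScreen signal read after 1 h.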
HP1b chromo inh: inhibitors of HP1-beta chromodomain binding to methylated histone tails; P83916; AlphaScreen HP1-beta / biotin-H3K9me3 peptide binding; Potency, µM (top dose mostly 114 µM), usual class: inhibitors; 390,000 tested, 0.56% active; AID 540317; note: nearly all actives have a fitted effect of over 70% in size
Target sequence (P83916 whole entry, looked up): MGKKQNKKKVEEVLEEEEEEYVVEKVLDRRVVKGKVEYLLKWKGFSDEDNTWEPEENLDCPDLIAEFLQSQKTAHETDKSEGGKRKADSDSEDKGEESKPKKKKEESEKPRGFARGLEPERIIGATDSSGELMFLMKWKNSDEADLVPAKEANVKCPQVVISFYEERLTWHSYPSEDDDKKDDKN
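AlphaScreen: HP1-beta (50 nM) preformed 30 min with biotin-H3(1-18)K9me3 peptide (50 nM) in PBS pH 7.4, 0.01% Tween-20. Compound added for 30 min at RT, then streptavidin donor/nickel chelate acceptor beads (10 ug/mL) for 30 min.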
BAZ2B block: inhibitors of human BAZ2B bromodomain. AID 504333. 360,000 tested, 4.4% active. Q9UIF8. Potency, µM (top dose mostly 114 µM), most hits filed as inhibitors. AlphaScreen BAZ2B-H3K14Ac peptide displacement; note: nearly all actives have a fitted effect of over 60% in size
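Compounds, titrated to a top concentration of 110 uM, were incubated 30 min at room temperature with preformed BAZ2B/acetyl-K14 H3 peptide complex (50 nM each). Proximity signal was measured by AlphaScreen after 20 min with beads.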
JMJD2A Tudor inh: blocks the human JMJD2A Tudor domain. Potency, µM (series often up to 114 µM), usual class: inhibitors. AlphaScreen JMJD2A-Tudor / H3K4me3 peptide binding. O75164. AID 504339. 390,000 tested, 4.4% active; note: nearly all actives have a fitted effect of over 50% in size
Six1-Eya2 inh: inhibitors of human Six1/Eya2 interaction. activity change, % (test concentration not listed). AlphaScreen GST-Six1/His-Eya2 binding, biochemical; active compounds read low. AID 651725. 360,000 tested, 0.56% active; in the data active = activity change below about -65%; inconclusive = mostly about -30% to -63%
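GST-Six1 + His-Eya2 (5X stock: 250/500 nM); Tris pH 8.0, 300 mM NaCl, 0.05% BSA, 0.02% Tween 20; GSH donor/Ni acceptor beads; 1 h 37 °C dark; AlphaScreen readout.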
Each line names hits and unclear results; the compound was inactive in the other large screens. An excerpt weighted towards active compounds, which were near 10% of everything screened. Unless noted, calls come from the whole dose curve; as a rule, active = well fitted inhibition curve with a large enough effect; inconclusive = small, poorly fitted or top-dose-only effect; inactive = no such curve, though single readings can be large or run the other way.

COc1cccc(C(=O)NC(c2ccccc2)C2CCCC2)c1 (stereo unspecified)	JMJD2A Tudor inh 22.4µM
CCN(CC)CCCN1C(=O)c2oc3ccccc3c(=O)c2C1c1cccs1 (stereo unspecified)	G9a inh 50µM (no result: CtBP-E1A blk, HP1b chromo inh, JMJD2A Tudor inh, Six1-Eya2 inh)
Cc1sc(N)nc1-c1c(C)n(C)c2ccccc12	G9a inh 45µM, BAZ2B block inconclusive
CC(=O)C1=C(O)C(=O)N(c2cc(C(C)(C)C)on2)C1c1ccc(Br)cc1 (stereo unspecified)	G9a inh 44.7µM, JMJD2A Tudor inh inconclusive
COc1ccc(CCNC(=O)c2cc(S(=O)(=O)N3CCCC(C)C3)cn2C)cc1OC (stereo unspecified)	none (no result: CtBP-E1A blk, Six1-Eya2 inh)
C/C=C/c1cccc(-c2nc(C(=O)NC3Cc4ccccc4C3)cc3c2[C@@H](CCO)N(C(C)=O)C3)c1	none (no result: G9a inh, HP1b chromo inh, BAZ2B block, JMJD2A Tudor inh)
O=C(NC(=S)Nc1cccnc1)c1ccccc1	G9a inh 79µM
COc1cc(NS(=O)(=O)c2ccc(NC(=O)c3ccc(OC)c(Br)c3)cc2)nc(OC)n1	G9a inh inconclusive (no result: CtBP-E1A blk, Six1-Eya2 inh)
Cc1ccc(S(=O)(=O)Nc2c(O)c3ccccc3oc2=O)cc1C	G9a inh 50µM
O=C1N(C2CCCC2)C[C@@H]2C[C@@H](c3cccn3-c3nccs3)N3CCC[C@@]123	G9a inh 50µM
CC1CCc2[nH]c3ccc(C(=O)N(C)CC(=O)Nc4ccccc4C(F)(F)F)cc3c2C1 (stereo unspecified)	BAZ2B block 50.1µM, JMJD2A Tudor inh 50.1µM
Cc1ccc(C(C)C)cc1OCC(=O)NC1CCCCCCC1	none
Oc1ccc(N2CCN(Cc3cc4c(cc3Br)OCCO4)CC2)cc1	G9a inh 1.78µM, HP1b chromo inh inconclusive, BAZ2B block 39.8µM, JMJD2A Tudor inh 35.5µM
COc1ccc(Oc2ncc3nc(-c4cc(F)cc(F)c4)c(=O)n(CCC#N)c3n2)cc1	none (no result: CtBP-E1A blk, HP1b chromo inh, BAZ2B block, JMJD2A Tudor inh, Six1-Eya2 inh)
N#Cc1ccc(C(=O)N2CCCC(c3cc(C(=O)NCc4cccnc4)no3)C2)cc1 (stereo unspecified)	none (no result: G9a inh, HP1b chromo inh, BAZ2B block, JMJD2A Tudor inh)
O=C(Nc1nc(-c2ccccn2)cs1)c1cc2ccccc2o1	CtBP-E1A blk -68, BAZ2B block 22µM, JMJD2A Tudor inh 25µM, Six1-Eya2 inh -77
CCOC(=O)N1CCc2c(sc(NCc3cc(OC)c(OC)cc3OC)c2C(=O)Nc2ccc(OCC)cc2)C1	G9a inh 3.2µM, HP1b chromo inh inconclusive, BAZ2B block inconclusive, JMJD2A Tudor inh 11µM (no result: CtBP-E1A blk, Six1-Eya2 inh)
CCOC(=O)c1ccc(NC(=O)CC2S/C(=N/N=C3/NC(=O)CS3)NC2=O)cc1 (stereo unspecified)	CtBP-E1A blk inconclusive, JMJD2A Tudor inh inconclusive, Six1-Eya2 inh inconclusive
CN(CCO)c1cccc2c1S(=O)(=O)N[C@H](Cc1ccccc1)CO2	none (no result: G9a inh, HP1b chromo inh, BAZ2B block, JMJD2A Tudor inh)
CCOC(=O)CSc1nc2ccc(NC(=O)c3ccc(F)cc3)cc2s1	BAZ2B block inconclusive (no result: CtBP-E1A blk, Six1-Eya2 inh)
Cc1cc(NC(=O)CSc2nc(-c3cccs3)cc(C(F)(F)F)n2)no1	none
COc1ccc(-c2csc(=Nc3ccccc3)n2CCO)cc1F	G9a inh 15.8µM, HP1b chromo inh inconclusive, BAZ2B block 50.1µM, JMJD2A Tudor inh 39.8µM (no result: CtBP-E1A blk, Six1-Eya2 inh)
CCc1ccccc1NC(=O)Cn1c(=O)n(-c2ccc(C)cc2)c(=O)c2cc(OC)c(OC)cc21	none (no result: CtBP-E1A blk, Six1-Eya2 inh)
CCc1ccc2[nH]c(=O)c(CN(Cc3cccnc3)Cc3nnnn3Cc3ccccc3)cc2c1	none (no result: G9a inh, CtBP-E1A blk, BAZ2B block, Six1-Eya2 inh)
COc1ccccc1CN1C[C@@H]2C[C@@H](c3[nH]c4c(C)cccc4c3C)N3CCC[C@@]23C1=O	G9a inh 44.7µM, BAZ2B block inconclusive (no result: CtBP-E1A blk)
CN(c1ccc(C(=O)Nc2ccccc2C(=O)N2CCOCC2)cc1)S(C)(=O)=O	none
COc1ccc(Cl)cc1-c1n[nH]c(=S)n1Cc1ccccc1	G9a inh 3.2µM
Cc1nn(CCO)c2ncc(C(=O)c3cc(F)ccc3O)cc12	G9a inh 50µM
Cc1cccc(C(=O)NC2C(=O)NNC2c2ccc(Cl)cc2)c1 (stereo unspecified)	G9a inh 16µM (no result: BAZ2B block)
